Source: PubChem BioAssay
Sampled rows, rich in hits. Any-hit rate of the full collection: about 0.58%.
CatB mixtures: inhibitors of human cathepsin B in compound mixtures; Purified cathepsin B, AMC dipeptide fluorescence; inhibition, %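 (ten-compound pools at 5 µM per compound and 50 µM total)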; actives 0.06% (n = 62,000); in the data active = inhibition above about 22%, passing the limit was not always enough; inconclusive = no clear call, values can overlap the other calls
CatL block: blocks human cathepsin L protease activity | P07711 | purified cathepsin L, fluorogenic substrate, fluorescence | inhibition, %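 (tested at 10 µM)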 | actives 0.17% (n = 58,000); in the data active = inhibition above about 45%
Target sequence (P07711 114-288 limits assumed): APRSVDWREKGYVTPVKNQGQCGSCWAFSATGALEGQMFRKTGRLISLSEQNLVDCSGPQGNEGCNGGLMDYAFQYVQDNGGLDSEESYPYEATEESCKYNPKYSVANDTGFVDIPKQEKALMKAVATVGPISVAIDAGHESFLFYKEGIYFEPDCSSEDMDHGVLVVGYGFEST
Target sequence (P07711 292-333 limits assumed): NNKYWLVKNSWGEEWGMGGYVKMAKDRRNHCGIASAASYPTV
CatS block: blocks human cathepsin S protease activity | P25774 | AID 501 | inhibition, %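 (tested at 5 µM per compound within 10-compound mixtures)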 | actives 0.06% (n = 62,000) | recombinant cathepsin S, AMC dipeptide fluorescence, pooled mixtures; in the data active = inhibition above about 32%, passing the limit was not always enough; inconclusive = no clear call, values can overlap the other calls
CatB inh: blocks human cathepsin B protease activity | purified cathepsin B, fluorogenic substrate, fluorescence | inhibition, %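 (tested at 10 µM)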 | actives 0.1% (n = 63,000) | AID 453; in the data active = inhibition above about 21%
C1s block: blocks human complement C1s protease activity; P09871; purified C1s, fluorogenic AMC substrate, pooled mixtures; mean inhibition % of two 10-compound mixtures (stronger effect = higher value), % at 5 µM (by protocol); actives 0.16% (n = 62,000);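 active = inhibition above 20% in each of the two 10-compound mixture wells holding the compound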
Cathepsin G inh: blocks human cathepsin G enzyme activity | purified enzyme, AMC-tetrapeptide fluorescence, pooled mixtures | inhibition, % at 5 µM (by protocol) | P08311 | actives 0.2% (n = 62,000) | AID 581;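 active = inhibition above 20% in each of the two mixture wells holding the compound; inactive = inhibition of 20% or less in either well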
Target sequence (P08311 21-244 limits assumed): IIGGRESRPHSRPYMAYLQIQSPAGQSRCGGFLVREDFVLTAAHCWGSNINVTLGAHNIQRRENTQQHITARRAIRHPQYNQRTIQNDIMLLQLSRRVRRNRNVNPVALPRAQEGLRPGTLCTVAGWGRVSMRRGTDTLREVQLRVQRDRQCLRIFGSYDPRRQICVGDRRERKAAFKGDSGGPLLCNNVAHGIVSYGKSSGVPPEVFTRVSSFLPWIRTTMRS
Of the large screens only hits and unclear results are named; the others gave an inactive call.

Nc1nonc1-c1nc2ccccc2n1Cc1ccc(Cl)cc1	none
COc1ccccc1-c1cc(C(=O)NCc2ccccc2)no1	Cathepsin G inh 51
Nc1nc2n(n1)C1(CCCCC1)C1=C(CCCC1)N2	CatB mixtures 68.9, CatB inh 39.1
CCn1c(SCC(=O)c2c(N)n(C)c(=O)n(C)c2=O)nc2sc(C)c(C)c2c1=O	C1s block 33.4
CCOC(=O)N1CCC2(CC1)C(C#N)=C(N)Oc1c2c(C)nn1-c1cccc(Cl)c1	none
Cc1ccc(C2NC(=O)c3c(sc4c3CCN(C)C4)N2)s1 (stereo not given)	CatL block 55.0
Cc1cc(NC(=O)c2cccc(S(=O)(=O)N3CCCCCC3)c2)n(-c2ccccn2)n1	C1s block 43.0
Cc1cc(SCC#N)n2nc(C)c(-c3ccccc3)c2n1	CatL block 47.6
Cc1ccc(Cn2ncc3c(N4CCN(c5ccccc5C)CC4)ncnc32)cc1	C1s block 22
O=C1N=C(N2CCOCC2)S/C1=C1\C(=O)N(Cc2ccccc2)c2ccc(Br)cc21	none
O=S1(=O)CC(O)C(N2CCC(c3ccccc3)CC2)C1 (stereo not given)	none
COc1ccc(C(=O)n2nc(C)cc2C)cc1Br	none
O=C1CSC(=Nc2ccc(O)cc2)N1c1ccc(O)cc1	Cathepsin G inh 39
COc1ccc(-c2nnc(SCC(=O)Nc3ncc(C)s3)n2-c2ccccc2)cc1OC	none
O=C1c2cccnc2C(=O)N1Cc1ccc(F)cc1	none
O=C(c1csc2c1CCCC2)N1CCN(c2ncccn2)CC1	none
COc1ccccc1-c1c(C#N)c(SCC(=O)N2CCCC2)nc(C)c1C(N)=O	Cathepsin G inh 25
CCc1nnc(NC(=O)CSc2nnc3c4ccccc4n(C)c3n2)s1	none
Cc1c(-c2cccs2)[n+](=O)c2c(n1[O-])CCCCC2	none
CCCCc1c(C)nn(-c2nnc3c4ccccc4n(C)c3n2)c1C	CatL block 94 (no result: CatB mixtures, CatS block, C1s block, Cathepsin G inh)
O=C(Nc1cc(C(F)(F)F)ccc1N1CCCC1)c1cccnc1	none
CCCc1[nH]nc2c1C1(C(=O)N(C(C)C)c3ccccc31)C(C#N)=C(N)O2 (stereo not given)	none
CC1CCCN(C(=O)C2CCN(S(=O)(=O)c3cccc4cccnc34)CC2)C1 (stereo not given)	none
Cc1cc(C)c2c(=O)n(CC(=O)NCCCN3CCOCC3)sc2n1	none
Cc1ccc2cc(C#N)c(NCCCNC(=O)C3CCCO3)nc2c1 (stereo not given)	none
COc1ccc(N(CC(=O)NC2CCCCC2)S(=O)(=O)c2cccnc2)cc1	none
Cc1c(=O)n(OCc2c(F)cccc2F)c2ccccc2[n+]1[O-]	none (no result: CatB mixtures, CatS block, C1s block, Cathepsin G inh)
N=c1cc(C2(O)CCCCC2)n2c(nc3ccccc32)s1	none
O=C(CCn1ccc2ccccc21)Nc1ccc(N2CCOCC2)cc1	none
CCCCN1C(=O)/C(=C2\SC(N3CCCCC3)=NC2=O)c2ccccc21	C1s block 23
CCC(=O)Nc1ccc(C(=O)Nc2ccc3c(c2)OCO3)cc1	C1s block 21.3
Cc1ccc(SCc2cn3c(C)csc3n2)cc1	none
CC1CCN(Cc2ccc(-c3nn[nH]n3)cc2)CC1	none
CC(C)C1O/C(=N/C(=O)Nc2ccc(Cl)c(Cl)c2)NC1=O (stereo not given)	none
Nc1nonc1C(=O)NCCNCc1ccccc1OCc1ccccc1F	CatB inh 23
O=C(NCc1ccc(F)cc1)C1CCC(=O)N1CCc1ccccc1 (stereo not given)	CatB inh 42
Cc1ccc(N(CC(=O)NC2CCC(C)CC2)S(=O)(=O)c2cccnc2)cc1 (stereo not given)	CatL block 72
COc1cccc(C(=O)Oc2cc(N)n(S(=O)(=O)c3ccc(C)cc3)n2)c1OC	none
O=C1c2oc3ccc(F)cc3c(=O)c2C(c2ccccc2)N1CC1CCCO1 (stereo not given)	none
CCc1ccc(-c2cn(-c3nc(C)cc(C)n3)c(=N)o2)cc1	C1s block 51.9
C1CCC2(CC1)C1=C(CCCC1)Nc1nnnn12	none
O=C(NCCCN1CCCCCC1)c1ccc(CS(=O)(=O)Cc2ccccc2F)o1	CatL block 60
CN(C)/C=N/c1nc2ccc3c(c2s1)CCCC3	none
COC(=O)c1ccc2c(c1)NC(=O)C(N1CCCCC1)S2 (stereo not given)	none
CN(C)CCNc1nc2c(c(=O)[nH]c(=O)n2C)n1CC(O)COc1ccc(Cl)cc1 (stereo not given)	CatL block 47
COc1ccc2c(c1)CCc1c(C(=O)Nc3ccn(Cc4ccc(C)cc4)n3)noc1-2	Cathepsin G inh 93.8
Cc1cc(C)n2nc(NCc3cccc(Br)c3)nc2n1	none
CC(C)CN(CC(C)C)S(=O)(=O)N1CCC(C(=O)NCc2ccc(F)cc2)CC1	C1s block 24
COc1ccc(C(=O)c2no[n+]([O-])c2C(=O)c2ccc(OC)cc2)cc1	CatB mixtures 37.0, CatB inh 31.0
COc1ccc(C(=O)CSc2nc(C)cc(=O)[nH]2)cc1	none
Cc1noc(C)c1COC(=O)c1ccccc1NC(=O)Cc1ccccc1	C1s block 35.1
COc1cc(-c2nnc(SCC(=O)c3cc(C)n(CC4CCCO4)c3C)o2)cc(OC)c1OC (stereo not given)	C1s block 22
COc1cc2c(cc1OC)C(C(=O)NCc1cccnc1)C(c1cccnc1)N(C)C2=O (stereo not given)	none
COc1ccc(Cl)c(Cn2c(NCCCO)nc3c2c(=O)n(C)c(=O)n3C)c1	CatL block 56.8
O=c1cc(-c2ccccc2)nc2nc(-c3ccccc3)[nH]n12	C1s block 44
CCS(=O)(=O)c1ccc(NC(=O)c2ccccc2Cl)c(O)c1	none
NC(=O)C1(N2CCCCC2)CCN(C(=O)Nc2ccccc2C(F)(F)F)CC1	C1s block 25.3
Nc1nonc1C(=O)NCCNCc1cc(Br)ccc1OCc1ccccc1F	none
Cn1c(CN2CCOCC2)c(C#N)c2ccccc21	none
CC(=NCc1ccco1)c1c(C)[nH]n(-c2nc3ccccc3s2)c1=O	CatS block 46
Cc1ccc(S(=O)(=O)n2nc(OC(=O)c3c(-c4ccccc4Cl)noc3C)cc2N)cc1	none
COc1ccc(OC)c(NC(=O)CSc2nnc(N)s2)c1	none
COc1ccc(C(=O)n2ccc(C)n2)cc1Br	Cathepsin G inh 20.7 (no result: CatL block)
Cc1ccc(C(C)C)c(OCc2nc(-c3nonc3N)no2)c1	CatB inh 21.8 (no result: CatL block)
COc1ccc2nc(/N=C\N(C)C)sc2c1	CatB inh 41
C=CCn1c(O)c(CN2CCOCC2)c(C)c(C#N)c1=O	CatL block 103.4
Cc1sc2nc(-c3ccco3)oc(=O)c2c1C	C1s block 32.2
Cc1nn(C(=O)c2ccccc2)c2c1C(=O)CC(C)(C)C2	C1s block 30, Cathepsin G inh 49
O=C(CCCc1cccs1)N1CCN(S(=O)(=O)c2ccccc2Br)CC1	none (no result: CatL block)
Cc1ccc(CN2C(=O)CCC2C(=O)NCc2ccc(F)cc2)cc1 (stereo not given)	none
CC(=O)Oc1oc(-c2ccccc2)nc1/C=N/c1ccccn1	none (no result: CatB mixtures, CatS block, C1s block, Cathepsin G inh)
COC(=O)c1ccccc1NC(=O)CN(C)S(=O)(=O)c1cc(C)ccc1OC	none
